Columns and labels:
[1] = target: T1, Aspartate--tRNA(Asp/Asn) ligase (Mycobacterium tuberculosis (strain ATCC 25618 / H37Rv)) (UniProt P9WFW3); test: Assay for Asp RNA synthetase-1 from Mycobacterium tuberculosis; assay type: functional; design: scale not given: direction of the effect not stated beside the values; conditions: 30 µM; also: in the data most compounds retested in dose-response had high values
T1 sequence (whole entry): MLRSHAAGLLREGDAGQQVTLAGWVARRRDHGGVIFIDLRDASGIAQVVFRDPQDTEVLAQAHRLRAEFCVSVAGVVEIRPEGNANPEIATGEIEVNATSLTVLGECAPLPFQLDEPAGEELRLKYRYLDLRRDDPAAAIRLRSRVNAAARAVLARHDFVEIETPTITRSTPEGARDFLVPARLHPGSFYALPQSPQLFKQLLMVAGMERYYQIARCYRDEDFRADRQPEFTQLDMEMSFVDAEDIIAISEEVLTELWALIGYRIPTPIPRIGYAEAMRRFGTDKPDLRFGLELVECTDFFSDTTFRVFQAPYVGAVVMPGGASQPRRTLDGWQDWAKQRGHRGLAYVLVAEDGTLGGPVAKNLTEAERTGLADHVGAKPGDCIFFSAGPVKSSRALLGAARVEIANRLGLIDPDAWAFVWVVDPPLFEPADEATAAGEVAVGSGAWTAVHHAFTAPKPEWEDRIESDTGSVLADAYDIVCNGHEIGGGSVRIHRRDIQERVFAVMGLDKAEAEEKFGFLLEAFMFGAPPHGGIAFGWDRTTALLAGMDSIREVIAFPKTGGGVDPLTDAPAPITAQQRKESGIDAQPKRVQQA

[2] = target: Shiga toxin 2 (Escherichia coli O157:H7) (UniProt P09385+P09386); test: E. coli 0.157:H7 Shiga Toxin SOP - stx2 screening assay; assay type: functional; design: scale not given: direction of the effect not stated beside the values; conditions: 30 µM

| Compound | Percent Effect [1] [%] | Percent Effect [2] [%] |
| --- | --- | --- |
| Cc1cnn(CC2CN(CCS(=O)(=O)c3ccccc3)CCO2)c1 (configuration not stated) | -0.24 | 0.99 |
| CCN(Cc1ccc2c(c1)OCCO2)C(=O)NCc1nc(C)cs1 | -0.519 | 28.5 |
| COCCN1CCc2cc(C(=O)N(C)C)c(NCC3CC3)nc2CC1 | 0.183 | 0.232 |
| COc1ccnc(N2CCN(C(=O)CCc3nccs3)CC2)n1 | -1.19 | -2.92 |
| Cc1cc(CN(C)C(=O)NC2CCCN(c3ncccn3)C2)no1 (configuration not stated) | -1.17 | 33.3 |
| Cc1nc(C2CCN(C(=O)CO)CC2)cc(N2CCOCC2)n1 | -1.91 | 17.7 |
| CC(C)NC(=O)N1CCc2nc(C(=O)NCc3ccccc3)sc2CC1 | 0.168 | 4.49 |
| CC(=O)NC(C)CC(=O)NCc1cccnc1Oc1ccccc1C (configuration not stated) | -4.43 | 2.41 |
| CN(CC1CC1)c1ccc2ccc(C(=O)NCCN3CCOCC3)cn12 | -0.228 | -88.6 |
| CN(C)c1cc2c(nn1)CCN(C(=O)C1CCc3ccccc31)C2 (configuration not stated) | 5.85 | 5.96 |
| c1ccc(-c2nccc(CNCC3CCCN3c3cccnn3)n2)cc1 (configuration not stated) | 0.1 | 11.8 |
| COc1cc(CNC2CCc3nc(C(C)C)nn3C2)cc2c1OCO2 (configuration not stated) | 1.32 | 15.4 |
| COCCc1noc(CN2CCN(CC(O)c3ccccc3)CC2)n1 (configuration not stated) | -1.47 | 4.32 |
| CCC(=O)NCCc1cc(N2CCN(C(C)=O)CC2)nc(C2CC2)n1 | -0.432 | -2.36 |
| CCCNC(=O)c1c(-n2cnnn2)sc2c1CCC2 | 1.26 | -42 |
| Cc1nonc1C(=O)N1CCCC(c2ncncc2-c2ccncc2)C1 (configuration not stated) | 2.57 | 10.2 |
| O=C1CC2(CCN(CC3CC3)C2)CN1c1cccc(F)c1 (configuration not stated) | 0.607 | -32.8 |
| Cn1ccnc1CN1CCC2(CC1)CN(CC1CC1)C(=O)CO2 | 2.11 | -17.7 |
| Cc1nc[nH]c1CN1CCN(C(=O)c2cccs2)[C@H]2CS(=O)(=O)C[C@H]21 | -4.62 | 10 |
| O=C(CCN1CCCN(c2nccs2)CC1)NCC1CCCCC1 | -3.75 | -2.79 |
| CC(C)CN(C)c1ccc(C(=O)N2CCCC2c2cnn(C)c2)cn1 (configuration not stated) | -2.28 | 21 |
| Cn1ccc(C(=O)NCc2cccc(N3CCCCC3=O)c2)cc1=O | 0.417 | -29.6 |
| Fc1ccc(CN2CCCC2Cn2cccn2)c2ncccc12 (configuration not stated) | -2.13 | -3.45 |
| Cc1nn(C)c(N2CCOCC2)c1CNC1CCOc2ccccc21 (configuration not stated) | -2.83 | 9.33 |
| CN(Cc1ccc(F)cc1)C(=O)NCC1(N2CCOCC2)CCSC1 (configuration not stated) | -1.08 | -43.8 |
| O=C(NCCCn1cccn1)C1(c2ccc(Br)cc2)CC1 | 0.575 | 8.42 |

| Compound | Percent Effect [1] [%] | Percent Effect [2] [%] |
| --- | --- | --- |
| Cc1ccccc1N1CC2(CCN(S(=O)(=O)C3CC3)C2)CC1=O (configuration not stated) | -1.07 | -4 |
| COc1ccc(-c2noc(CNC(C)Cn3cccn3)n2)c(OC)c1 (configuration not stated) | -1.71 | -8.56 |
| Cc1ncc(CN2Cc3ccccc3O[C@]3(CC[C@H](CO)CC3)C2)cn1 | 0.551 | 18.1 |
| O=C(NCc1cc[nH]n1)NCC(c1ccc(F)cc1)N1CCOCC1 (configuration not stated) | -0.433 | -14.2 |
| CCOCC1CN(C(=O)c2cscn2)Cc2nnn(CC3CC3)c21 (configuration not stated) | -4.51 | -6.48 |
| CCn1nccc1CNC(=O)C1CC1 | 11 | -39.4 |
| CCn1cc2c(n1)CN(Cc1ccoc1)CC2COCC1CC1 (configuration not stated) | -4.69 | 13.8 |
| COc1ccc2c(O)c(NC(=O)NCC3CC3)cnc2c1 | 1.09 | -13.7 |
| O=C(NCC1CC1)[C@H]1C[C@@H]2CCN(Cc3nccs3)C[C@@H]2O1 | -3.13 | 0.967 |
| COCc1cccc(NS(=O)(=O)c2cc(C(=O)O)cs2)c1 | 0.144 | -27.7 |
| CC(NC(=O)NCc1ccc(Cl)s1)c1ccccn1 (configuration not stated) | -0.451 | -14.6 |
| COc1ccsc1C(=O)N1CCCC(n2nc(C)nc2C)C1 (configuration not stated) | 0.571 | 6.02 |
| CC1c2ncc(CN3CCN(C)CC3)n2CCN1CC1CC1 (configuration not stated) | 0.815 | -23.1 |
| CCN1C(=O)C2(CCOCC2)c2cc(NC(=O)c3ccco3)ccc21 | -3.45 | -26.8 |
| Cn1cnc2c1CCN(Cc1nc(-c3ccsc3)no1)C2 | -8.92 | -33 |
| O=C1CCc2cc(C(=O)NCc3ccc(-n4cncn4)nc3)ccc2N1 | -5.04 | 3.55 |
| Cc1cnn(CC2CCCCN2C(=O)c2ccc3[nH]nnc3c2)c1 (configuration not stated) | 0.548 | 30.9 |
| Cc1noc(C)c1CN(C)C(=O)NC1CCN(c2ncccn2)CC1 | 0.9 | 9.61 |
| O=C(Cn1cc(-c2ccccc2)ncc1=O)Nc1ccncc1 | 1.91 | -0.041 |
| NC(=O)N1CCC2(CC1)CN(c1ccsc1)C(=O)CO2 | 1.31 | -21.1 |
| CCCn1[nH]cc/c1=N\C(=O)CN1CCn2c(nnc2C2CC2)C1 | -2.17 | 25.6 |
| CC(O)CN(CC(=O)NC(=O)NCC(F)(F)F)c1ccccc1 (configuration not stated) | -7.32 | 29.2 |
| CSCc1cccc(S(=O)(=O)NCCCn2ccnc2)c1 | 11 | -15.1 |
| Cc1cc(C)cc(NC(=O)CN2CCCC(n3cncn3)C2)c1 (configuration not stated) | -0.903 | 12.2 |
| O=C(NC1CC1)[C@H]1C[C@H]2OCC[C@H]2N(CC2CC2)C1 | 3.52 | -19.5 |
| O=C(NC1CC1)c1cc(NC(=O)N2CCCC(O)C2)ccc1Cl (configuration not stated) | -0.137 | -38.6 |

| Compound | Percent Effect [1] [%] | Percent Effect [2] [%] |
| --- | --- | --- |
| CC(NC(=O)NCCCNS(C)(=O)=O)c1ccncc1 (configuration not stated) | -3.27 | -2.62 |
| CCn1nc(CC(C)C)cc1C(=O)NCCCOC | -0.668 | 11.5 |
| COc1ccc(CN(C)C(=O)CCC(=O)c2cccs2)c(OC)c1OC | 1 | 0.732 |
| O=C(NCc1ccco1)[C@H]1C[C@H]2OCC[C@H]2N(C(=O)c2ccco2)C1 | 3.58 | 6.55 |
| CCC1=N[C@@]2(CC[C@@H]3CN(C(=O)NC(C)C)C[C@@H]32)C(=O)N1C | -7.39 | 3.05 |
| Cc1[nH]nc(CCC(=O)N2CCCC(OCc3cccnc3)C2)c1C (configuration not stated) | -6.25 | 20 |
| COc1ccc(CC(=O)N(C)Cc2nnc3ccccn23)cc1 | 2.36 | 2.4 |
| CC(C)Oc1ncccc1CNC(=O)N1CCC1c1ccccc1 (configuration not stated) | 0.589 | -9.32 |
| O=C1NCc2ccc(NC(=O)C3CCCN3c3nccs3)cc21 (configuration not stated) | 0.522 | -17.5 |
| CC(=O)N1CCN(C(=O)c2cnn(-c3ccccc3Cl)c2)CC1 | 4.65 | 14.3 |
| CC(NC(=O)CCC(=O)c1cccs1)c1nnc2n1CCCCC2 (configuration not stated) | 3.67 | 18.5 |
| O=C(C1CC=CC1)N1CCc2c(COCc3ccncc3)cncc2C1 | -3.81 | -51.1 |
| CC(C)C(=O)NCc1cccc(N2CCCCC2=O)c1 | -1.01 | 6.13 |
| NC(=O)N1CC[C@H](O)[C@@H]1Cc1cccnc1 | 1.51 | 0.815 |
| Cc1cc(CN2CCCC2Cn2cncn2)no1 (configuration not stated) | -4.72 | -0.0947 |
| COc1cc(C)nc(N2CCN(C(=O)CCc3cscn3)CC2)n1 | -2.13 | -10.1 |
| CCOC(=O)[C@]12CCCN(Cc3nccs3)C[C@H]1CN(CCN(C)C)C2 | 6.19 | -7.56 |
| CCN(Cc1ccc2c(c1)OCCO2)S(=O)(=O)N(C)C(C)C | -0.607 | 9.34 |
| Cc1cccc(N2CCN(C(=O)CN3CCN(CCO)CC3)CC2)c1 | 1.98 | 0.874 |
| CC(=O)N1CCC(c2ccnc(Nc3cnccn3)n2)C1 (configuration not stated) | 1.13 | -14.2 |
| Cc1cn2c(n1)CCC(NC(=O)c1cnc(C)nc1C(C)C)C2 (configuration not stated) | 2.91 | 20.9 |
| O=c1ccc(-c2cccs2)nn1CN1CCN(Cc2ccccc2)CC1 | -1.1 | 9.12 |
| Cc1n[nH]c(C2CN(C(=O)c3cc(C4CC4)[nH]n3)CCO2)n1 (configuration not stated) | 1.87 | 23.4 |
| O=C(c1cccnc1O)N(Cc1ccsc1)CC1CCCO1 (configuration not stated) | -1.37 | -27.4 |
| Cc1cn2nc(N3CCCC3CC(C)(C)C)sc2n1 (configuration not stated) | 1.06 | 22.9 |
| Cc1nc(-c2nnc[nH]2)sc1C(=O)N(Cc1cccnc1)C1CC1 | -2.72 | 7.27 |

| Compound | Percent Effect [1] [%] | Percent Effect [2] [%] |
| --- | --- | --- |
| O=C(NCC1CCN(C(=O)c2ccoc2)CC1)c1ccccc1Br | -6.27 | 3.64 |
| CN(C(=O)CN1CCOC(Cn2cccn2)C1)c1nccs1 (configuration not stated) | 5.6 | -22.6 |
| O=C([C@H]1C[C@H]2OCC[C@H]2N(C(=O)c2ccncc2)C1)N1CCCCO1 | -3.79 | -6.05 |
| COc1cccc(N2CCN(C(=O)[C@H](O)C3CCCCC3)CC2=O)c1 | -3.25 | -7.11 |
| NC(=O)c1ccc(OCC(=O)N2CCCC(n3cccn3)C2)cc1 (configuration not stated) | -4.7 | 26 |
| O=c1ccc(-c2cccs2)nn1CN1CCCCCC1 | -1.83 | -4.33 |
| CCn1c(NCc2ccco2)nc2c(C)nn(C)c2c1=O | -3.66 | -41.1 |
| CC(NC(=O)Cc1cccs1)c1nnc2n1CCCCC2 (configuration not stated) | -4.69 | 5.32 |
| O=C(c1cccnc1)N1C[C@@H]2CC[C@H](C1)N(Cc1cccc(Cl)c1F)C2 | 9.03 | -10.5 |
| COCCN(C)C(=O)Cn1cccc(OC)c1=O | 49.9 | -42.8 |
| Cc1nc(N2CCOCC2)nc2c1CCN(Cc1cccnc1)CC2 | 2.91 | -7 |
| Cc1cnn(CC2CCCN2Cc2cc(=O)n3ccccc3n2)c1 (configuration not stated) | 2.04 | 2.37 |
| O=C(Cc1ccc(F)cc1)N1CCCCC1c1ccn2ccnc2n1 (configuration not stated) | -3.71 | 6.23 |
| CC(C)(C)OC(=O)CNC(=O)CCc1nnc(-c2ccsc2)o1 | 8.92 | -21.2 |
| CC(C)C(=O)NCC(=O)N(C)C1CCCN(CCc2ccccc2)C1 (configuration not stated) | -0.948 | -14.4 |
| CN(C)S(=O)(=O)c1ccc(OCCNCCn2cccn2)cc1 | -6.56 | -13.8 |
| CC(C)c1nnc(CN2CCCC2Cn2cncn2)o1 (configuration not stated) | -1.37 | -22.4 |
| Cn1ccc2ccc(C(=O)N3CCN(C(=O)N4CCOCC4)CC3)cc21 | -0.0331 | 7.14 |
| Cc1cnn(CC2CCCN2C(=O)c2cc3ccccc3[nH]c2=O)c1 (configuration not stated) | -1.15 | 22.9 |
| CC(=O)N(C)c1nc(CN2CCOC(Cn3cc(C)cn3)C2)cs1 (configuration not stated) | -3.86 | -9.15 |
| O=C(O)c1cc(S(=O)(=O)Nc2ccc(Cl)cc2)cc2c1OCCO2 | 0.0437 | -7.1 |
| Cc1cc(NC(=O)NCc2ccccn2)n(C)n1 | 3.94 | -40.7 |
| CCc1noc(CN(C)Cc2ccc(N3CCCCC3)cc2)n1 | -2.17 | -19.3 |

— ChEMBL document CHEMBL3988442, “University of Dundee, Small-Polar-MMV Screening Library” (2021)
